Unmarked numbers belong to inactive results. Records with an inconclusive call do not appear. A call without a number means that no potency is given here. Calls of active or inactive are those of the source. Calls follow the shape of the dose curve; as a rule, active = well fitted curve in the direction sought with a large enough effect; inconclusive = small, poorly fitted or top-dose-only effect, or another doubt; inactive = no such curve, though single readings can be large; an effect the other way counts as inactive or inconclusive.
Legend:
[1] = qHTS Assay for Identifying Gametocytocidal Compounds (AID 743244); also: potency is read from the fitted curve at half-maximal effect;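 as to max response: actives lower the fluorescent signal which means gametocytes are killed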; conditions: P. falciparum 3D7 stage III-V gametocytes, alamarBlue, 72 h; max response: stronger effect = lower value
Method in brief: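 In this qHTS viability screen, late-stage 3D7 gametocytes are incubated with compound for 72 h, then with alamarBlue for 24 h; reduced resorufin fluorescence marks killing.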

[2] = qHTS assay for measurement of the activity of small molecule inhibitors on Zika virus induced Caspase-3 activity in human astrocytoma cells (AID 1224859)
Method in brief: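 A cell-based luminescent caspase-3/7 assay used SNB-19 cells infected with ZIKV (2 FFU/cell) for 6 h following 1 h compound pretreatment.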

[3] = qHTS assay to identify small molecule inhibitors of chordoma cells - UCH-2 (AID 1259356); also: series mostly up to about 46 µM
[4] = molecular target: T1, Hexokinase-4 (Homo sapiens) + Glucokinase regulatory protein (Homo sapiens) (UniProt P35557+Q14397); experiment: qHTS assay for inhibitors of recombinant human GCK-GKRP interaction: Diaphorase-coupled assay (AID 743205)
Method in brief: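 Inhibitors of the GCK–GKRP complex relieve GKRP suppression of GCK, detected through a G6PDH–diaphorase cascade reducing resazurin. Human GST-GCK and FLAG-GKRP are used at 10 nM with 5 mM glucose and 0.4 mM ATP.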

[5] = molecular target: T1, Hexokinase-4 (Homo sapiens) + Glucokinase regulatory protein (Homo sapiens); experiment: qHTS assay for inhibitors of recombinant human GCK-GKRP interaction: ADP-Glo assay (AID 743206)
Method in brief: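 GST-GCK and FLAG-GKRP (15 nM each in the dispensed mix, with 2 uM S6P) react with 0.4 mM ATP and 5 mM glucose (final) in Hepes pH 7.6 for 60 min at room temperature. ADP is measured by ADP-Glo luminescence.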

[6] = molecular target: T1, Hexokinase-4 (Homo sapiens) + Glucokinase regulatory protein (Homo sapiens); experiment: qHTS assay for inhibitors of recombinant human GCK-GKRP interaction: HTRF assay (AID 743207); also: potency is read from the fitted curve at half-maximal effect
Method in brief: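 Steps: dispense GCK–GKRP complex (5 nM each, GST- and FLAG-tagged) with 2 uM S6P; pin in compounds; add XL665/Eu-cryptate-labelled antibodies; incubate 60 min at room temperature; read time-resolved FRET at 665 and 615 nm.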

T1 sequence (P35557 whole entry, looked up): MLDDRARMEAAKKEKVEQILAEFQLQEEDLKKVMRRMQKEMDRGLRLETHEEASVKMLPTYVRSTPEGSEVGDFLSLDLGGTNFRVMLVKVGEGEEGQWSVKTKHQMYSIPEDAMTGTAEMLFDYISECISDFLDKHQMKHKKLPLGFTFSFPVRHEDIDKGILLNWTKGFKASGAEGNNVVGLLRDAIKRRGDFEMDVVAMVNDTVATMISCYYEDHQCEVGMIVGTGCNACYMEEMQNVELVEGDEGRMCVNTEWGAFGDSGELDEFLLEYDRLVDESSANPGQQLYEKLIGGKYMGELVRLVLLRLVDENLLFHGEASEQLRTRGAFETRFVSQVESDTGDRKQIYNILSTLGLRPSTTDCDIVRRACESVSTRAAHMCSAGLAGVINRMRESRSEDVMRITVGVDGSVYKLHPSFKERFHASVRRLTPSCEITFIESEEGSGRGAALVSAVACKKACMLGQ
T1 sequence (Q14397 whole entry, looked up): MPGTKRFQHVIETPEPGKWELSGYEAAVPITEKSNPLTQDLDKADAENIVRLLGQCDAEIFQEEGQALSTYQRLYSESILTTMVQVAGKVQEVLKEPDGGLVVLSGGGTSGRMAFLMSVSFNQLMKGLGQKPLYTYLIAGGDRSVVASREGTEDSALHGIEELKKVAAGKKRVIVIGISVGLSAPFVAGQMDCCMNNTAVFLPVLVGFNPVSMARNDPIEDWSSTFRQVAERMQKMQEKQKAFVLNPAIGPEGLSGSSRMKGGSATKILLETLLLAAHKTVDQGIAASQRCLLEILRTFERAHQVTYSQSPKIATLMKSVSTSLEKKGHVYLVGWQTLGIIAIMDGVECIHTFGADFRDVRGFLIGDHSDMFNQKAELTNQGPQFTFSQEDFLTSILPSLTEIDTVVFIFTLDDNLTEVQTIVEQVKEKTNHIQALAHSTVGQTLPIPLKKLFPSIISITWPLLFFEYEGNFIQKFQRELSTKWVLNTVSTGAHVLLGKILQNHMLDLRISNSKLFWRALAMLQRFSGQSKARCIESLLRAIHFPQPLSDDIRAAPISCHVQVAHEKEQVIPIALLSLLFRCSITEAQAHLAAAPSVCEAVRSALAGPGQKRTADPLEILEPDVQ

Structure (SMILES): CCOc1ccc2nc(S(N)(=O)=O)sc2c1
- max response [1]: 10.4%
- Potency [2]: inactive
- Potency [3]: inactive

Structure (SMILES): Cc1ccc(S(=O)(=O)/C=C/C#N)cc1
- outcome [4]: inactive
- Potency [5]: inactive
- Potency [6]: inactive
- Potency [1]: 3550 nM (active)
- Potency [2]: inactive

Structure (SMILES): Cc1ccc(C(=O)O[C@H](C(=O)O)[C@@H](OC(=O)c2ccc(C)cc2)C(=O)O)cc1 (tested in a mixture with another compound)
- outcome [4]: inactive
- Potency [5]: inactive
- Potency [6]: inactive
- max response [1]: -5.55%
- Potency [2]: inactive

Structure (SMILES): CN1C2CCC1CC(OC(=O)C(O)c1ccccc1)C2 (stereo not drawn)
- outcome [4]: inactive
- Potency [5]: inactive
- Potency [6]: inactive
- max response [1]: 30%
- Potency [2]: inactive

Structure (SMILES): CN1CCc2cccc3c2C1Cc1ccc(O)c(O)c1-3 (stereo not drawn)
- outcome [4]: inactive
- Potency [5]: inactive
- Potency [6]: inactive
- Potency [1]: 562 nM (active)
- Potency [2]: inactive

Structure (SMILES): CC(=O)/C=C1\C(=O)N(C)c2ccccc21
- outcome [4]: inactive
- Potency [5]: inactive
- Potency [6]: inactive
- max response [1]: -11.9%
- Potency [2]: inactive

Structure (SMILES): OCC1O[C@H]([S-])[C@H](O)[C@@H](O)[C@@H]1O.[Au+] (stereo partly drawn)
- outcome [4]: inactive
- Potency [5]: inactive
- Potency [6]: 15800 nM (active)
- Potency [1]: 2820 nM (active)
- Potency [2]: inactive

Structure (SMILES): Nc1ncnc2c1c(I)cn2[C@@H]1C[C@H](N)[C@@H](O)[C@H]1O
- outcome [4]: inactive
- Potency [5]: inactive
- Potency [6]: inactive
- max response [1]: 12.6%
- Potency [2]: inactive

Structure (SMILES): O=C(O)CC[C@@H](C(=O)O)N1C(=O)c2ccccc2C1=O
- outcome [4]: inactive
- Potency [5]: inactive
- Potency [6]: inactive
- max response [1]: -10.9%
- Potency [2]: inactive

Structure (SMILES): O=C(O)CC1CC(c2ccccc2)=NO1 (stereo not drawn)
- outcome [4]: inactive
- Potency [5]: inactive
- Potency [6]: inactive
- max response [1]: -4.91%
- Potency [2]: inactive

Structure (SMILES): N#C/C(=C\c1ccc(O)c(O)c1)C(=O)NCCCc1ccccc1
- outcome [4]: inactive
- Potency [5]: inactive
- Potency [6]: inactive
- max response [1]: 8.54%
- Potency [2]: inactive

Structure (SMILES): N.N.O=C(O)C1(C(=O)O)CCC1.[Pt]
- outcome [4]: inactive
- Potency [5]: inactive
- Potency [6]: inactive
- max response [1]: -4.37%
- Potency [2]: inactive

Structure (SMILES): CNC(=O)[C@H]1O[C@@H](n2cnc3c(NCc4ccc(N)cc4)ncnc32)[C@H](O)[C@@H]1O
- outcome [4]: inactive
- Potency [5]: inactive
- Potency [6]: inactive
- max response [1]: 6.14%
- Potency [2]: inactive

Structure (SMILES): CNc1ncnc2c1ncn2[C@@H]1O[C@H](CO)[C@@H](O)[C@H]1O
- outcome [4]: inactive
- Potency [5]: inactive
- Potency [6]: inactive
- max response [1]: 31.8%
- Potency [2]: inactive

Structure (SMILES): CN(C)CCCO[C@@H]1[C@H]2OC(C)(C)O[C@H]2O[C@@H]1[C@H](O)CO
- outcome [4]: inactive
- Potency [5]: inactive
- Potency [6]: inactive
- max response [1]: 19.5%
- Potency [2]: inactive

Structure (SMILES): Nc1nc(Cl)nc2c1ncn2[C@@H]1O[C@H](CO)[C@@H](O)[C@H]1O
- outcome [4]: inactive
- Potency [5]: inactive
- Potency [6]: inactive
- max response [1]: 6.66%
- Potency [2]: inactive

Structure (SMILES): COc1cc(C(O)CO)ccc1OS(=O)(=O)O (stereo not drawn)
- outcome [4]: inactive
- Potency [5]: inactive
- Potency [6]: inactive
- max response [1]: 2.33%
- Potency [2]: inactive

Structure (SMILES): O=[N+]([O-])c1ccc2c(c1)S(=O)(=O)C=C2
- outcome [4]: inactive
- Potency [5]: inactive
- Potency [6]: inactive
- Potency [1]: 1000 nM (active)
- Potency [2]: inactive

Structure (SMILES): Ic1ccc(N2CCN(Cc3c[nH]c4ncccc34)CC2)cc1
- outcome [4]: inactive
- Potency [5]: inactive
- Potency [6]: inactive
- max response [1]: 5.54%
- Potency [2]: inactive

Structure (SMILES): NCCNC(=O)c1ncsc1-c1cccc(F)c1
- outcome [4]: inactive
- Potency [5]: inactive
- Potency [6]: inactive
- max response [1]: 3.56%
- Potency [2]: inactive

Structure (SMILES): NC(=S)c1ccc[n+]([C@@H]2O[C@@H](COP(=O)([O-])OP(=O)(O)OC[C@H]3O[C@@H](n4cnc5c(N)ncnc54)[C@H](OP(=O)(O)O)[C@@H]3O)C(O)C2O)c1 (stereo partly drawn)
- outcome [4]: inactive
- Potency [5]: inactive
- Potency [6]: inactive
- max response [1]: 5.56%
- Potency [2]: inactive

Structure (SMILES): OC[C@H]1O[C@@H](n2cnc3c(NC4CCCC4)ncnc32)[C@H](O)[C@@H]1O
- outcome [4]: inactive
- Potency [5]: inactive
- Potency [6]: inactive
- max response [1]: -3.53%
- Potency [2]: inactive

Structure (SMILES): CC1OC1P(=O)(O)O (stereo not drawn)
- outcome [4]: inactive
- Potency [5]: inactive
- Potency [6]: inactive
- max response [1]: -9.6%
- Potency [2]: inactive

Structure (SMILES): OC[C@H]1O[C@@H](n2cnc3c(Nc4ccccc4)ncnc32)[C@H](O)[C@@H]1O
- outcome [4]: inactive
- Potency [5]: inactive
- Potency [6]: inactive
- max response [1]: -5.57%
- Potency [2]: inactive

Structure (SMILES): CCNC(=O)[C@H]1O[C@@H](n2cnc3c(N)nc(NCCc4ccc(CCC(=O)O)cc4)nc32)[C@H](O)[C@@H]1O
- outcome [4]: inactive
- Potency [5]: inactive
- Potency [6]: inactive
- max response [1]: -4.57%
- Potency [2]: inactive

Structure (SMILES): CCN(CC)c1ncnc2c1ncn2[C@@H]1O[C@H](COP(=O)(O)OP(=O)(O)C(Br)(Br)P(=O)(O)O)[C@@H](O)[C@H]1O
- outcome [4]: inactive
- Potency [5]: inactive
- Potency [6]: inactive
- max response [1]: -1.02%
- Potency [2]: inactive

Structure (SMILES): CCCCC#Cc1nc(NC)c2ncn([C@@H]3O[C@H](CO)[C@@H](O)[C@H]3O)c2n1
- outcome [4]: inactive
- Potency [5]: inactive
- Potency [6]: inactive
- max response [1]: 34.4%
- Potency [2]: inactive

Structure (SMILES): N#C/C(=C\c1ccc(O)c(O)c1)C(=O)c1ccc(O)c(O)c1
- outcome [4]: inactive
- Potency [5]: inactive
- Potency [6]: inactive
- max response [1]: 10.5%
- Potency [2]: inactive
